Data from PubChem BioAssay AID371 (SRMLSC, 2006).
Among all 3,300 compounds or so, about 280 (8.5%) were called active. The list comes from a sample in which actives are over-represented; it also holds similar structures and randomly drawn compounds. Values without a mark were called inactive.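 How the source made its calls: active means mean growth inhibition over the two runs of 50% or more; inactive means mean growth inhibition under 50%.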

Assay: A549 NSCLC cell proliferation inhibitors – ATP luminescence, human non-small cell lung line, primary screen (AID 371);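 further: compound exposure lasted 72 h before the ATP read; 0% = untreated cell signal and 100% = no luminescence left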
Details: at 10 µM, active compounds read high

Compound	growth inhibition
Cc1oc2cc(O)cc(C)c2c(=O)c1-c1cnn(-c2ccccc2)c1	59% (active)
CCOP(=O)(c1ccccc1)c1nc(-c2ccc(F)cc2)oc1N1CCCCC1 (configuration not stated)	35.1%
CN1CCN(C2=Nc3cc(Cl)ccc3Nc3ccccc32)CC1	26%
N#C/C(C(=O)NCc1ccco1)=C1/SC(Cc2ccc(Cl)cc2)C(=O)N1c1ccccc1 (configuration not stated)	5.74%
COC(=O)c1cc(=O)n2c(-c3ccc(OC)cc3)csc2n1	-0.07%
Cc1ccc2cc(CNC(C)C)c(=O)[nH]c2c1	2.25%
N#CC1=C(SCc2ccccc2)NC2=C(C(=O)CCC2)C1c1ccc2c(c1)OCO2 (configuration not stated)	35.2%
Cc1ccc(-n2ncc3c(NCCCOC(C)C)ncnc32)c(C)c1	21.4%
C=CCOC(=O)C(C#N)c1nc2ccccc2nc1N1CCC(C(=O)OCC)CC1 (configuration not stated)	45.6%
Nc1c(C(=O)NCc2ccco2)sc2nc(N3CCOCC3)c3c(c12)CCCC3	18.2%
COc1ccc(CC(=O)Nc2cccc(-c3nnc(-c4ccco4)o3)c2)cc1	64% (active)
Cc1nccn1-c1cc(C(C)C)c(C#N)c2nc3ccccc3n12	2.71%
COc1cccc(-c2nnc3sc(-c4ccccc4)nn23)c1	8.34%
COc1ccc(CCn2c(=N)c(C(=O)NCc3ccco3)cc3c(=O)n4ccccc4nc32)cc1	61.2% (active)
CCOc1ccc(-n2c3nc4ccccc4nc3c3c(=O)n(Cc4ccco4)cnc32)cc1	14.6%
COc1nnnc2c1sc1nc(N3CCOCC3)c3c(c12)CC(C)(C)OC3	-0.53%
CCCOc1cc(CN2CCCCC2)cc(C(C)=O)c1	5.4%
N#Cc1nc(-c2ccccc2Cl)oc1N1CCCCC1	25.2%
COc1cc2[nH]c3c(=O)n(CCN(C(C)C)C(C)C)cnc3c2cc1OC	5.76%
CC1(C)CC(=O)C=C(N=CC2=C(O)CC(C)(C)CC2=O)C1	1.19%
CSc1ccc2c(c1)N(CCC1CCCCN1C)c1ccccc1S2 (configuration not stated)	93.4% (active)

Compound	growth inhibition
Cc1ccc(C2CC(c3cccs3)n3nc(N)nc3N2)cc1 (configuration not stated)	17.9%
CC(C)COC(=O)CCNc1n[nH]c(=O)[nH]c1=O	2.08%
Cc1nc(-c2coc3cc(OCC(=O)O)ccc3c2=O)cs1	13.4%
CC1(C)Cc2c(C#N)c(N3CCN(C(=O)c4ccco4)CC3)nc(Cc3ccccc3)c2CO1	72.3% (active)
N=c1c2c(-c3ccccc3)c(-c3ccccc3)n(Cc3ccccc3)c2ncn1CCCn1ccnc1	91.5% (active)
COc1ccc(/C(O)=C2\C(=O)C(=O)N(c3cc(C)on3)C2c2ccccc2OC)cc1 (configuration not stated)	-10.7%
C=CCOn1c(=O)c(-c2ccc(OC)cc2)[n+]([O-])c2ccccc21	0.35%
CCOC(=O)C1=C(C)NC(C)=C(C(=O)OC)C1c1cccc(Cl)c1Cl (configuration not stated)	79.5% (active)
CCN(CC)C(=O)c1ccc(O)c(OC)c1	-6.2%
Cc1ccc(S(=O)(=O)/C(C#N)=C/c2c(N3CCN(C)CC3)nc3c(C)cccn3c2=O)cc1	-1.01%
CC(O)(C#CCN1CCOCC1)c1ccccc1 (configuration not stated)	2.79%
CN(CCCCCC(=O)/C=N/O)Cc1ccccc1	1.07%
Cc1ccc2c(=O)c(CN(C)C3CCN(C)CC3)c(C)[nH]c2c1C	5.56%
CC1(C)Cc2c(oc3ncn4ncnc4c23)CO1	0.31%
FC(F)(F)c1cccc(-n2cccc2/C=N/n2cnnc2)c1	9.69%
Cc1cccc2c1NC(C)CC2C (configuration not stated)	0.83%
Cc1c(CCC#N)c(N2CCCCC2)n2c(nc3ccccc32)c1C#N	4.5%
COCc1cc(=O)[nH]c(Nc2nc3ccccc3o2)n1	66.6% (active)
O=C(O)CC(NCc1ccco1)C(=O)OCC1CCCO1 (configuration not stated)	0.9%
O=C(O)c1cc2n(n1)C(C(F)(F)F)CC(c1ccccc1)N2 (configuration not stated)	-0.01%
CC1(C)Cc2c(sc3c4nnnn4c4nnnn4c23)CO1	62.4% (active)

Compound	growth inhibition
COc1ccc(Nc2nc(Nc3ccc(OC)cc3)nc(-n3[nH]c(=O)c(C)c3C)n2)cc1	39.1%
COc1ccc(OC)c(C2C(C(=O)c3sc(C)nc3C)=C(O)C(=O)N2CCN2CCOCC2)c1 (configuration not stated)	5.82%
COc1cccc(C2=CC(c3ccccc3)n3nnnc3N2)c1 (configuration not stated)	72.7% (active)
OCCN(CCO)c1ncnc2c1sc1nc(N3CCOCC3)c3c(c12)CCCC3	58.3% (active)
O=c1cc(-c2ccco2)nc(-c2cccs2)o1	15%
CCOC(=O)c1ccc(CSc2ncn[nH]2)o1	-2.33%
COCCNc1ncnc2c1cnn2-c1ccc(Cl)cc1	26.1%
COC(=O)c1[nH]c2cc(OC)ccc2c1NC(=O)CN1CCN(c2cccc(C)c2)C(C)C1 (configuration not stated)	68% (active)
N#Cc1c(NCCN)nc(NCc2ccccc2)c2c1CCN(Cc1ccccc1)C2	91.8% (active)
C[C@]12CC[C@@H]3c4ccc(O[C@@H]5O[C@H](C(=O)O)[C@@H](O)[C@H](O)[C@H]5O)cc4CC[C@H]3[C@@H]1C[C@@H](O)[C@@H]2O	-8.48%
CCOC(=O)c1n[nH]c2ccccc12	-3.73%
CCOc1ccc(C2C(C#N)=C(N)Oc3cc(C)n(CCN4CCOCC4)c(=O)c32)cc1OCC (configuration not stated)	1.16%
CCSc1nc(N)c2c3c(sc2n1)CCC3	6.53%
Nc1ncnc2c1ncn2[C@@H]1O[C@H](CO)[C@@H](O)[C@H]1O	1.29%
Cc1cc(-c2ccccc2)nnc1NCCN1CCOCC1	-7.35%
Cc1ccc(Cn2ncc3c(N4CCOCC4)ncnc32)cc1	19.4%
C=C(C)CN(CC)CCC(=O)Nc1ccc(OC)cc1OC	4.6%
CCOC(=O)CCCCC(=O)NC(CO)C(=O)NC (configuration not stated)	-2.55%
COc1cccc(C(=O)N2CCN(Cc3ccccn3)CC2)c1OC	-2.78%
CN(Cc1ccccc1)c1ncnc2ccc(Br)cc12	55.5% (active)
